In all, about 360,000 compounds went through this assay and about 2,600 (0.72%) were called active. The sample holds actives, similar compounds and a random draw of the others, so the mix is not that of the screen.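 The calls were made as follows: active = inhibition of the luminescence signal of 40% or more relative to plate controls, in a single-dose primary screen at 18.75 µM; inactive = the rest.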
Assay: HIF-2a reporter inhibitors, primary screen, luminescence, 786-0 RCC cells (AID 624352)
Conditions: 786-0 RCC cells HIF-2a reporter, luciferase luminescence, overnight; at 18.8 µM; stronger effect = higher value

inhibition, active:
Clc1ccc2nc(-c3ccccc3)nc(C(Cl)Cl)c2c1 57.1%
Cc1[nH]c(=O)c(C(=O)/C=C/c2ccccc2)c2c1CCCC2 72.5%
Cc1ccc(NC(=S)NC(NC(=O)Cc2cccc3ccccc23)C(Cl)(Cl)Cl)cc1 (stereo not drawn) 54.6%
CCOC(=O)c1c(C)[nH]c2c1-c1ccccc1C(=O)C2=O 96.1%
O=C(CN1C(=O)c2ccccc2S1(=O)=O)N1CCc2ccccc21 82.3%
C=CCn1c(C)cc(C2=NNC(=NCC)SC2)c1C 92.7%
CN1CCN(CCCNC(=O)c2ccc(/C=C3\Oc4ccccc4N(Cc4ccc(Cl)cc4)C3=O)cc2)CC1 89.4%
CSc1nc(-c2ccccc2)nc(C(Cl)Cl)n1 77.8%
O=C(CCCN1C(=O)/C(=C/c2ccccc2)SC1=S)Nc1ccc(O)cc1 46.2%
CCOc1ccc(CNC(=O)C2CCCN(c3nnc(C)c4c(C)n(-c5ccccc5)nc34)C2)cc1 (stereo not drawn) 40.7%
COc1ccc(C(=O)/C=C/Nc2ccccn2)cc1 51.6%
CCOC(=O)C(=Cc1ccccc1OC)C(=O)OCC 56.9%
O=C(/C=C/Sc1ncn[nH]1)c1ccc(Cl)cc1 88.1%
COc1ccc(Nc2ncnc3ccc(Br)cc23)c(OC)c1 75.3%
COc1cccc2c(C)c(C(=O)O)[nH]c12 47%
CCCc1[nH]nc2c1C(c1ccc(Br)s1)C(C#N)=C(N)O2 (stereo not drawn) 80.8%
CCN(CC)CCCC(C)n1c2nc(=O)[nH]c(=O)c-2nc2cc(Cl)ccc21 (stereo not drawn) 70.8%
CCN1CCN(CCNC(=O)c2ccc3c(c2)NC(=O)/C(=C\c2cccc(Cl)c2)S3)CC1 90.6%
CCCSC(=S)NC1CCS(=O)(=O)C1 (stereo not drawn) 41.3%
O=C(CCl)Nc1cccc(CP(=O)(c2ccccc2)c2ccccc2)c1 44.2%
OCCN1CCN(C(=S)c2ccc(-c3ccccc3)cc2)CC1 88.1%

inhibition, inactive:
CC(=O)Nc1ccc(NC(=O)[C@@H](NC(=O)c2cccc(C)c2)C(C)C)cc1 4.88%
CC1(C(=O)NS(=O)(=O)Cc2cccc(Cl)c2)CCN1C(=O)Cc1ccccc1 (stereo not drawn) 12.1%
Cc1ccc(C2=NN(C(=O)CSc3nc(N)cc(N)n3)C(c3ccco3)C2)cc1 (stereo not drawn) 24.9%
COc1ccc(Br)cc1S(=O)(=O)N1CCN=C1C 13.2%
CC(NS(=O)(=O)c1ccccc1)c1n[nH]c(=S)n1-c1ccccc1 (stereo not drawn) 16.8%
CCN(Cc1ccccc1)C(=O)CN1C(=S)NC(C)(C)CC1C (stereo not drawn) 4.59%
Cn1c(=O)c2sccc2n(Cc2ccc(Br)cc2)c1=O 13.3%
CN(C)C(=O)c1ccc(NC(=O)c2ccccc2-c2ccccc2)cc1 19.3%
Cc1ccc(CC(=O)N(C)CC(=O)N(CC(C)C)c2c(N)n(CC(C)C)c(=O)[nH]c2=O)cc1C 10.3%
CCN(CC)CC(=O)Nc1nn(-c2ccccc2)nc1C(N)=O 4.53%
O=C(CSc1nc2cccc(F)c2c(=O)n1-c1ccccc1)Nc1ccc2c(c1)CCC2 -5.39%
O=C(O)c1ccccc1OCc1ccccc1Cl 10%
CN1C(=O)c2ccc(NC(=O)C3CCCCC3)cc2C1=O -8.6%
Cc1nc(C(F)(F)F)ccc1C(=O)N1CCC1(C)C(=O)NS(=O)(=O)c1ccccc1 (stereo not drawn) 18.3%
CC(C)Cn1cnc2c(SCc3ccc(Cl)cc3)nc(N)nc21 -109%
O=C(c1ccc(Cl)c(S(=O)(=O)N2CCCCCC2)c1)N1CCN(c2ccc(O)cc2)CC1 11.3%
CCc1ccc(-n2c(=S)sc3c(=O)n(-c4ccccc4OC)c(=S)[nH]c32)cc1 8.96%
CCOc1ccccc1NC(=O)C1CCCN(S(=O)(=O)c2ccccc2)C1 (stereo not drawn) 6.68%
CC[C@]1(c2ccccc2OC)C(=O)N(C(=O)OC)N1C(=O)OC 18.5%
Cc1ccc(S(=O)(=O)N(C)C)cc1NC(=O)COC(=O)C1COc2ccccc2O1 (stereo not drawn) 3.99%
Cc1c(CCC(=O)N[C@@H](CC(C)C)C(=O)O)c(=O)oc2c(C)c3oc4c(c3cc12)CCCC4 31.2%
CCc1cccc(NC(=O)CCCN2C(=O)C(c3ccccc3)Oc3cccnc32)c1 (stereo not drawn) 9.51%
CN1C(=O)[C@H]2[C@@H](/C=C/c3ccccc3)N3C(=O)CN(Cc4ccc(-c5ccccc5)cc4)C(=O)[C@@]3(C)[C@H]2C1=O -8.21%
N#CC1=C(N)OC2=C(C(=O)CCC2)C1C1CC=CCC1 (stereo not drawn) -5.19%
COc1ccc(/C=N/N=C/c2c[nH]c(=O)c(C#N)c2Nc2ccccc2)cc1 22.7%
O=C(CCN1C(=O)c2ccccc2C1=O)Nc1ccncc1 13.6%
COc1ccc(S(=O)(=O)N2C[C@H]3CON(C)[C@H]3C[C@H]2c2cccc(Br)c2)cc1 6%
Cc1c[n+]([O-])ccc1[N+](=O)[O-] 3.58%
COc1ccc(S(=O)(=O)N2CCN(C(=O)NC3CCCCC3)CC2)cc1 12.4%
NC(=O)c1cc(S(=O)(=O)N2CCCC2)ccc1OCc1ccc(F)cc1 24%
O=C(NNC(=S)NCCCN1CCOCC1)c1ccncc1 9.32%
c1ccc2cc(CCCc3cc4ccccc4cn3)ncc2c1 -39.5%
C/C(Cc1ccccc1)=N\NC(=O)CNC(=O)c1cccc(Br)c1 14%
CCCCNC(=O)OCCSCCS(=O)(=O)c1ccc(Cl)cc1 10.7%
COc1cc(/C=C(\C#N)C(=O)Nc2ccc3ccccc3c2)c([N+](=O)[O-])cc1OC 17%
CC(=O)Nc1cc(-c2ccccc2N(C)C)cn2c(-c3ccc(F)c(Cl)c3)cnc12 -0.208%
O=C(/C=C(O)/C=C/c1ccc(O)cc1)/C=C/c1ccc(O)cc1 -18.9%
CCOc1cc(/C=N/NC(=O)OC)ccc1OCCSc1ccc(Cl)cc1 -1.68%
CC(C)C(C(=O)NC1CCCCC1)N(CC1CCCO1)C(=O)CNS(=O)(=O)c1ccc(F)cc1 (stereo not drawn) 12.1%
C[C@@H]1NC(=O)c2cc([N+](=O)[O-])cc(F)c2NCCC[C@@H](C(N)=O)NC(=O)[C@H](CC(N)=O)NC1=O 9.38%
CCc1ccccc1NC(=O)/C(=C/c1ccccc1)c1ccccc1 2.55%
C[C@H]1Cn2cnc(C(=O)N[C@@H](Cc3c[nH]c4ccccc34)C(=O)OC(C)(C)C)c2C(=O)N1 -4.95%
CCN1CCCC1CNC(=O)c1ccc2c(c1)NC(=O)/C(=C\c1ccccc1F)S2 (stereo not drawn) -13.2%
CCN1CCN(C(=O)c2cc3cc4ccc(OC)cc4nc3s2)CC1 -78.9%
N#C/C(=C(\O)CCl)c1nnc2n1CCCCC2 -5.99%
CCOc1cccc(NC(=O)Cn2nc(-c3ccc4c(c3)OCCO4)ccc2=O)c1 3.02%
COc1cc(/C=N/NC(=O)Nc2ccccc2)ccc1OCCOc1ccccc1C -9.55%
CCOC(=O)c1[nH]c(C)c(C(=O)OCC(=O)N2c3ccccc3CC2C)c1C (stereo not drawn) 2.58%
CC(=O)N1c2ccc(S(=O)(=O)N3CCCC(C(=O)Nc4ccc(C)cc4C)C3)cc2CC1C (stereo not drawn) 17%
CCOc1ccc(S(=O)(=O)N2CCC(C(=O)NCc3ccccn3)CC2)cc1Cl 19.5%
Cc1cccc(NS(=O)(=O)c2ccc(C)c(C(=O)NCc3cccnc3)c2)c1 9.9%
Cc1ccc(S(=O)(=O)N(C)CC(=O)N2CCc3ccccc32)cc1 -0.159%
C=CCOc1ccc(C(=O)Nc2ccccc2C(=O)N2CCCC2)cc1 -0.109%
CCOC(=O)c1c(C)[nH]c(C2=NNC(=NC(C)COC)SC2)c1C (stereo not drawn) -141%
CCCCOC(=O)CNc1nnc(SCC(=O)OCC)[nH]c1=O 16.2%
O=C(OCN1C(=O)c2ccccc2C1=O)/C(=C\c1ccco1)NC(=O)c1ccccc1 1.64%
COCCNC(=S)Nc1cc(S(=O)(=O)N2CCOCC2)ccc1N1CCCCC1 11.9%
NC(c1csc(NC(=O)Nc2ccccc2Oc2ccccc2)n1)c1ccccc1Cl (stereo not drawn) 24.3%
COc1ccc(C)cc1-n1nnnc1SCC(=O)c1cc(C)n(Cc2ccco2)c1C -49.1%
OC(c1cc(Cl)cc(Cl)c1)c1ncc(-c2ccccc2C(F)(F)F)[nH]1 (stereo not drawn) 14.7%
COc1ccc(-c2oc3ncn(Cc4ccco4)c(=N)c3c2-c2ccc(OC)cc2)cc1 8.92%
Cc1cc(C(=O)N2CCCC2(C)C(=O)O)c(C)o1 (stereo not drawn) -4.82%
CSc1ccccc1NC(=O)Cc1ccc(Br)cc1 -11.3%
COc1ccccc1CN1CC(C(=O)NCCc2cn[nH]c2)CCC1=O (stereo not drawn) 11.7%
CC(=O)Nc1ccc(C(=O)CSc2nnc(Cc3ccccc3)o2)cc1 -43.3%
CC1CCCCN1S(=O)(=O)CCNC(=O)c1ccccc1 (stereo not drawn) 2.54%
COc1ccc(C(=O)COC(=O)CN2C(=O)C3CC=CCC3C2=O)c(OC)c1 (stereo not drawn) -7.43%
O=C(C[n+]1ccc2c(c1)nnn2-c1ccccc1)c1ccc(Cl)cc1 -14.6%
CC(OC(=O)/C=C/c1ccccc1)C(=O)NC1CCCCC1C (stereo not drawn) 8.8%
COCCNC(=O)CN(Cc1ccco1)C(=O)CCC(=O)Nc1nccs1 3.02%
CC(=O)Nc1ccc(CC#N)cc1 18.5%
Cc1[nH]c2ccc(S(N)(=O)=O)cc2c1C 11.6%

Reference: PubChem BioAssay AID624352 (Sanford-Burnham Center for Chemical Genomics, 2012)
